Source: PubChem BioAssay AID1863 (Southern Research Specialized Biocontainment Screening …, 2009)
The campaign covered roughly 300,000 compounds. About 480 (0.16%) were called active.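 The calls were made as follows: active = inhibition over 29.93%, a cutoff 3 SD above the screen mean, later confirmed by dose response; inconclusive = inhibition over 29.93% but no dose response follow-up; inactive = inhibition at most 29.93% or unconfirmed.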 Only a sample is shown. Entries with a potency or affinity are not part of this list.

Assay: PhoP-dependent GFP reporter repression – Salmonella Typhimurium, primary screen (AID 1863);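 also: 0% = low Mg2+ inducing control and 100% = high Mg2+ repressing control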
Conditions: S. Typhimurium PhoP-regulated promoter GFP reporter, 4 h; at 50 µM; stronger effect = higher value

inhibition, inactive:
CC[n+]1c(/C=C/C=C/N(C(C)=O)c2ccccc2)sc2cc(OC)ccc21 -71.7%, CC[n+]1c(/C=C(\C)SC)sc2ccccc21 0.17%, CCN1/C(=C/c2ccc3cc(C)ccc3[n+]2CC)Sc2ccccc21 -133%, CCN1/C(=C/C=C/C=C/C=C/c2sc3ccccc3[n+]2CC)Sc2ccccc21 -8.59%, CC[n+]1c(/C=C(/C)SC)sc2ccccc21 0.31%, CC[n+]1c(/C=C/Nc2ccccc2)sc2ccccc21 -20.8%, CC[n+]1c(/C=C/C=C/N(C(C)=O)c2ccccc2)sc2ccccc21 -10.1%, CCN1/C(=C\C=C(C(C)=O)C(C)=O)Sc2ccccc21 -11.4%, COCCN1CCC(CNCc2c(C(=O)N3CCCCC3)nc3c(C)cccn23)C1 (centres undefined) -11.8%, CCOc1ccccc1CN1CCN(Cc2ccon2)CC1CCO (centres undefined) -9.77%, COc1ccc2c(CC(=O)Nc3ccc(OC)c(S(=O)(=O)N4CCOCC4)c3)coc2c1 4.59%, O=C(NCC(O)COc1ccc([N+](=O)[O-])cc1)c1ccccc1 (centres undefined) -9.65%, Cc1ccc(CNCCC2=CCCCC2)cc1 -46.6%, Clc1ccc(CNCCC2=CCCCC2)cc1 18.9%, O=C(NC1CC1)c1c[nH]c2ccc(S(=O)(=O)Nc3cccc(C(F)(F)F)c3)cc2c1=O 14.8%, CCn1cc(C(=O)NCCc2ccccc2)c(=O)c2cc(F)c(N3CCN(C)CC3)cc21 -0.827%, CCn1cc(C(=O)NCc2ccccc2)c(=O)c2cc(F)c(N3CCN(C(=O)c4ccco4)CC3)cc21 6.24%, CCn1cc(C(=O)O)c(=O)c2cc(F)c(N3CCN(C(=S)NC(=O)c4ccccc4Br)CC3)cc21 8.64%, C=CCNC(=O)c1cn(CC)c2cc(N3CCN(C(=O)c4ccco4)CC3)c(F)cc2c1=O 5.05%, CCC(CO)NC(=O)c1ccccc1C(F)(F)F (centres undefined) 2.52%, O=C(O)C1C2CCC(O2)C1C(=O)Nc1ccccc1Br (centres undefined) -9.38%, COC(=O)c1ccccc1NC(=O)C1CCN(C(=O)Cc2ccccc2)CC1 3.37%, CCOC(=O)COc1c(Br)cc(/C=C2\SC(=O)N(CC(=O)N3CCCC3)C2=O)cc1OC 5.47%, COc1ccc(N(C(=O)CNC(=O)c2cccs2)C(C(=O)NC2CCCC2)c2ccncc2)cc1 (centres undefined) -0.95%, Cc1nc2nc3c(cn2n1)C(=O)CC(C)(C)C3 -6.32%, CC(C)n1c(SCC(=O)NC2CC2)nnc1-c1ccco1 3.76%, CCOC(=O)CSc1nc2c(c(=O)n1-c1ccc(OCC)cc1)SCC2 -4.68%, Cc1ccc(C(=O)c2no[n+]([O-])c2C(=O)c2ccc(C)cc2)cc1 -26.5%, COc1ccc(C(=O)c2no[n+]([O-])c2C(=O)c2ccc(OC)cc2)cc1 -73.5%, Cc1ccc(S(=O)(=O)NN2C(=O)c3ccccc3NC2c2ccccc2O)cc1 (centres undefined) 2.27%, Cc1onc(-c2ccccc2)c1C(=O)NC(=S)NNC(=O)c1ccc(O)cc1 -7.99%, Cc1onc(-c2ccccc2)c1C(=O)NC(=S)NNC(=O)c1ccccc1O 18.4%, CC(C)[C@@H](COc1ccccc1)N1CCN(Cc2ccccc2)CCC1=O 11.4%, Cc1ccc(N(CC(=O)NC2CCCCC2)C(=O)CNC(=O)c2cccs2)cc1 5.02%, CNC[C@H](CC1CCCCC1)NC[C@H](CO)NCC1(c2ccccc2)CC1 5.82%, CNC[C@H](CC1CCCCC1)NC[C@H](CO)NCCc1cccc(C(F)(F)F)c1 13%, Cc1ccccc1NC(=O)NC1(C(=O)NCc2ccco2)CCCCC1 -5.56%, Cc1cccc(NC(=O)CSc2nnc(-c3ccncc3)n2CC2CCCO2)c1 (centres undefined) 0.37%, Clc1ccc2[nH]c3c(NCCN4CCOCC4)ncnc3c2c1 -2.52%, Clc1ccc2[nH]c3c(NCC4CCCO4)ncnc3c2c1 (centres undefined) 17.8%, COc1ccc(NC(=O)CSc2cc(C(=O)c3nccn3C)c3ccccc3n2)cc1 3.48%, CCOc1ccc(NC(=O)c2cc(Cl)nc3ccccc23)cc1 1.03%, C=CCNc1nc(Nc2ccccc2F)nc(OCC)n1 -4.99%, Oc1ccccc1Nc1nc(NCc2ccccc2)c2ccccc2n1 -0.55%, Cc1ccc(-c2nc(NCc3ccco3)c3ccccc3n2)cc1 23.9%, COc1ccccc1Nc1nc(NCc2ccco2)c2ccccc2n1 48%, Fc1ccccc1-c1nc(NCc2ccco2)c2ccccc2n1 -13.7%, Cc1ccccc1Nc1nc(NCc2ccco2)c2ccccc2n1 25.6%, OCCNc1nc(NCc2ccccc2)c2ccccc2n1 3.19%, CCc1noc(C)c1C(=O)Nc1ncc(C)s1 2.49%, CCC(Oc1ccccc1)C(=O)Nc1nc2ccccc2[nH]1 (centres undefined) -3.54%, Cc1ccc2cc(C(c3nnnn3C3CCCC3)N(Cc3ccco3)Cc3cccs3)c(=O)[nH]c2c1 (centres undefined) -2.55%, CN1CCc2c(sc3nc(NCCO)n(-c4cccc(Cl)c4)c(=O)c23)C1 -3.53%, CC(Oc1ccccc1)C(=O)N=C1SC2CS(=O)(=O)CC2N1c1ccc(F)cc1 (centres undefined) -3.91%, O=S(=O)(Nc1nc2ccccc2nc1NCC1CCCO1)c1ccc(F)cc1 (centres undefined) 6.59%, Cc1cc2ncn(/N=C/c3ccc([N+](=O)[O-])s3)c2cc1C -6.99%, Cc1cccc(C)c1NC(=O)CNCC(=O)Nc1c(C)cccc1C 0.56%, O=C(O)c1cccc(NC(=O)c2ccc3c(c2)C(=O)N(CC2CCCO2)C3=O)c1 (centres undefined) -1.15%, O=[N+]([O-])c1ccc(/C=N/Nc2ccccn2)cc1 4.65%, Cc1cc(Cl)ccc1NC(=O)CCC(=O)N/N=C/c1cc([N+](=O)[O-])ccc1O 12.1%, COc1cc([N+](=O)[O-])cc(/C=N/NC(=O)CSc2ccccn2)c1O 24.8%, O=C(CSc1nc2ccccc2s1)N/N=C/c1ccccc1C(=O)O -5.31%, O=C(CSc1ccccn1)N/N=C/c1cccc([N+](=O)[O-])c1 0.8%, Cc1ccc(C)c(NC(=O)CCC(=O)N/N=C/c2cc([N+](=O)[O-])ccc2O)c1 8.86%, O=C(CSc1nc2ccccc2s1)NCc1cc([N+](=O)[O-])ccc1O -4.94%, O=[N+]([O-])c1cccc(/C=N/Nc2ccccn2)c1 -2.55%, O=C1CCc2cc(NS(=O)(=O)c3ccccc3)cc3c2N1CCC3 3.44%, CCOC(=O)C1(Cc2ccc(Cl)cc2)CCN(C2CCC2)CC1 -6.48%, CC(C)c1nc(SCC(=O)Nc2cccc(S(N)(=O)=O)c2)n[nH]1 -17.9%, COc1ccc(CC(=O)Nc2nc(-c3ccccc3)c(C(C)=O)s2)cc1OC 5.08%, COc1ccc(S(=O)(=O)N2CCC(C(=O)NCCCc3ccccc3)CC2)cc1 -11.5%, NC(N)=NC(=S)Nc1ccc(Cl)cc1 -3.56%, CC(C)N=C(N)N=C(N)Nc1ccc(Cl)cc1 -0.65%, O=C(NCc1ccccc1)c1cncc(Br)c1 3.01%, CC1CCC2(CC1)NC(=O)N(CC(=O)c1cn(CCC#N)c3ccccc13)C2=O (centres undefined) -10.8%, Cc1cc(C)n2nc(C(=O)OCC(=O)c3c[nH]c4ccccc34)nc2n1 10.2%, COc1ccc(CNC(=O)CSc2nnc(NC(=O)C3CC3)s2)cc1 -0.4%, Oc1ccccc1/C=N/Nc1nccnc1Cl 25.1%, Oc1ccc(/C=N/Nc2nccnc2Cl)cc1 5.13%, Oc1c(Cl)cc(Cl)cc1/C=N/Nc1ncc(Br)cn1 6.58%, Oc1ccccc1/C=N/Nc1ncc(Br)cn1 -2.93%, Cc1ccccc1-n1c(SCC(=O)N/N=C/c2sccc2C)nc2ccccc2c1=O -15.1%, Cc1nn2c(-c3ccc(S(=O)(=O)N4CCN(C)CC4)o3)nnc2c2ccccc12 1.51%, Cc1cc2c(cc(C(=O)NCc3cccnc3)n2Cc2ccc(Cl)cc2)o1 13%, COc1ccc(N2CCOCC2)c(NC(=O)c2cccnc2)c1 0.01%, CCN(Cc1cn2cccnc2n1)C1CCCCC1 -4.78%, Cc1nc(N)nc(Cl)c1Cc1ccc(Cl)cc1 2.03%, Cc1nc2ccc(Cl)cc2nc1C -3.83%, O=[N+]([O-])c1cc2c(cc1CN1CCN(c3ccc(F)cc3)CC1)OCO2 -3.23%, CCOc1ccc(-c2nc(S(=O)(=O)c3ccccc3)c(NC)o2)cc1 -1.53%, COCCCNC(=O)CCCN1C(=O)c2cccnc2Sc2ccccc21 -9.37%, COc1ccc(N2CCN(c3nc4c(C)cccn4c(=O)c3/C=C(\C#N)C(N)=O)CC2)cc1 0.07%, COc1cc(Cl)ccc1OCc1cc(C(=O)N2CCC(N(C)C)C2)no1 (centres undefined) 4.49%, O=C(Oc1c(CN2CCOCC2)cc(Cl)c2cccnc12)c1ccccc1Cl 13.4%, COCc1cc(CN2CCCC2)c(O)c2ncccc12 0.6%, O=[N+]([O-])c1cc(CN2CCN(c3ccccc3)CC2)c(O)c2ncccc12 14%, CN1CCN(Cc2cc(COCc3ccccc3)c3cccnc3c2O)CC1 21%, O=[N+]([O-])c1cccc2c(N3CCOCC3)ccnc12 -2.73%, Oc1c(CN2CCCCC2)cc(Br)c2cccnc12 -2.58%
